# Assay results taken from ChEMBL document CHEMBL4513216, “Probing the Open Global Health Chemical Diversity Library for Multistage-Active Starting Points for Next-Generation Antimalarials” (ACS Infect Dis, 2020).
# Screen size: about 69,000 compounds; about 8,600 (12%) showed an effect of 50% or more. For the sample, strong results were picked, then their nearest neighbours and some compounds at random.
# Test system: Plasmodium berghei
# Assay: Screen against P. berghei liver stage (PbLuc), transformed with Luciferase, at 10uM
# Type: functional, HepG2
# Details: tested at 10 uM
row,Compound,INHIBITION [%]
1,CCCN1CCCn2nc(CNS(=O)(=O)c3cnn(CC)c3)cc2C1,29.1
2,CC(C)(C)c1nc(CN2CCOC(Cn3cccn3)C2)no1 (configuration not stated),-29.1
3,COc1ccc(-c2nnsc2C(=O)N2CCSCC2)cc1,26.4
4,CN(CCO)Cc1nnc(C2CCN(CC3[C@H]4CNC[C@@H]34)CC2)n1C (some centres not stated),-3.55
5,CN(C1CCCC1)C(C)(C)C(=O)NCCS(C)(=O)=O,42.4
6,CN(C)c1cc(C(=O)N2CCCCCC2)ccn1,5.308
7,Cc1nc(CCNC(=O)NC2CCCN(c3ncccn3)C2)cs1 (configuration not stated),8.03
8,CCCn1ccnc1-c1cccc(NC(=O)[C@H]2CCC(=O)N2)c1,24.3
9,COCCNC(=O)Cn1cc(NC(=O)c2cccc(Cl)c2Cl)cn1,-3.83
10,O=C(c1cc(Br)ccc1Cl)N1CCN(Cc2ccco2)CC1,36.9
11,O=C(Cc1cccs1)NCc1ccnc(C2CCCOC2)n1 (configuration not stated),53.8
12,Cc1cc(-c2cnc(NC3CCCC3)nc2-c2ccco2)on1,-18.9
13,O=C(c1ccno1)N1CC[C@@H]2O[C@@H](COCCN3CCCC3)CC[C@@H]21,28.4
14,O=C(c1ccco1)N1CCC(n2nc(-c3cccs3)ccc2=O)CC1,5.11
15,CCOC(=O)C1(Cc2ccc(Cl)cc2)CCN(Cc2ncc[nH]2)CC1,82.1
16,CCS(=O)(=O)CCNC(=O)[C@@]12CNC[C@@H]1CN(C1CCCC1)C2,30.8
17,CCN(CC)S(=O)(=O)N1CCCC1CC(=O)c1cccs1 (configuration not stated),-2.74
18,Cn1c(C2CC2)nc2c1CCN(CC(=O)Nc1nccs1)C2,11.9
19,Cc1cnn(CC2CCCN2C(=O)c2cc(Cl)ccc2F)c1 (configuration not stated),22.9
20,O=C(CS(=O)(=O)Cc1csc(-c2ccc(F)cc2)n1)NCC1CC1,0.991
21,Cc1ncsc1C(=O)NC1CCN(CCC(N)=O)CC1,24
22,O=C(Nc1cnccn1)[C@H]1COC[C@H]2CN(C3CCCC3)C[C@H]21,-14.6
23,CCc1ccc(CN(C)C(=O)C2CC(=O)N(c3cccc(O)c3)C2)nc1 (configuration not stated),32.1
24,CCOCC1CN(Cc2cccnc2)Cc2nn(C)cc21 (configuration not stated),-21.4
25,OC1(CN(Cc2cccnc2)C2CCCCC2)CNCCOC1 (configuration not stated),41.8
26,CN1CCC(Nc2cc(Cl)ccc2OCC(F)(F)F)C1=O (configuration not stated),4.34

row,Compound,INHIBITION [%]
1,NC(=O)C1CCN(C(=O)NC2CCc3cc(Cl)ccc32)CC1 (configuration not stated),18.4
2,Cc1cc(C(F)(F)F)nc(CNc2cc(C)nc3cc(C)nn23)n1,43.2
3,CCOCC1CN(CCOc2ccc(Cl)cc2)Cc2c1cnn2C (configuration not stated),19.8
4,Cc1nc(C2CCCN2CC(=O)NCCOc2ccc(F)cc2)no1 (configuration not stated),55.15
5,COCC1CCCN(c2cncc(OCc3ccccc3)n2)C1 (configuration not stated),26.5
6,CCn1c(CN(C)Cc2cnc(C)s2)nc2c(F)cccc21,37.8
7,CCn1cc(CN(C)S(=O)(=O)c2ccc(C)c(C)c2)cn1,10.1
8,Cc1nc(COc2cccc(C#N)c2)no1,54.4
9,Cc1nc(C)c(C(=O)NCCNc2ncccc2C(F)(F)F)s1,-36.3
10,COc1ccccc1CCN(C)Cc1nc(N)nc(N(C)C)n1,34.1
11,Cc1ccnc(C(Nc2nccc(-c3ccc(C)nc3C)n2)C2CC2)c1 (configuration not stated),41.3
12,COc1ccc(OC)c(-n2nnnc2SCC2CCCCO2)c1 (configuration not stated),20.9
13,COc1ccccc1-n1cc(C(=O)NCCn2nc(C)nc2C)cn1,32.8
14,CCn1cnnc1CNC(=O)c1cc(Cl)ccc1OC,-9.98
15,CN(C)Cc1cc(C2CCCCN2S(=O)(=O)c2cccc(Cl)c2)nn1C (configuration not stated),37.8
16,CC(C(=O)N1CCCCCC1)N1CCN(c2nccs2)CC1 (configuration not stated),31.1
17,O=C(c1ccc(=O)[nH]n1)N1CCCC(O)(CN2CCC(F)(F)CC2)CC1 (configuration not stated),-18.8
18,Cc1cc(C)c(S(=O)(=O)Nc2cccc3c2OCCO3)cc1C(=O)O,50
19,CCOCC1CN(C(=O)c2ccco2)Cc2cnn(CC)c21 (configuration not stated),78.8
20,OC(COc1ccccc1Br)COC1CCOCC1 (configuration not stated),-42.8
21,COc1ccc(CN2CCC(c3cc(O)nc(C)n3)C2)c(F)c1 (configuration not stated),21.9
22,Cc1ncsc1CCN(C)C(=O)CN1CCOc2ccccc2C1,40.5
23,COCCc1noc(CN(C)C(=O)C(C)N2CCc3ccccc3C2)n1 (configuration not stated),2.29
24,COc1ccc(N(c2ccc(OC)cc2)c2ccc(C(=O)O)s2)cc1,69.3
25,Cc1ccc(CN2CC[C@@H]3[C@@H]2CCN3C(=O)Cc2cccs2)o1,93.7
26,O=C(c1ccc(N2CCCC2)nn1)N1CCCC(n2ccnc2)C1 (configuration not stated),29.2

row,Compound,INHIBITION [%]
1,CCc1cnc2c(c1Nc1ccc(C)c(F)c1)c(=O)n(C)c(=O)n2C,53.1
2,CN1CCN(Cc2n[nH]c(=O)n2CC2CCCCC2)CC1,70.3
3,Cc1ccc(-c2nnc(C3CCCN3S(=O)(=O)c3cnn(C)c3C)o2)s1 (configuration not stated),19.02
4,Cn1ccnc1C1(O)CCCN(Cc2ccncc2)CC1 (configuration not stated),7.36
5,c1cnc(N2CCC3(CCN(CC4CCOC4)CC3)CC2)nc1 (configuration not stated),15.6
6,CC(C)N1CCCC1c1csc(N)n1 (configuration not stated),16.8
7,Cn1ccnc1SCC(=O)NCc1ccc2c(c1)CCC(=O)N2,34.2
8,COCc1nc2cc(NCc3ncc[nH]3)ccc2o1,-10.8
9,COc1cc(N2C[C@H]3CN(C(=O)c4cccnc4)C[C@H]3C2)ncn1,0.164
10,Cc1cc(C)c(CNC(=O)NCCNc2cnccn2)c(=O)[nH]1,73
11,CN1CCC2(Cc3ccccc3CN(C(=O)c3ccc(Cl)cc3)C2)C1 (configuration not stated),-17.2
12,COc1cc2nc3n(c(=O)c2cc1OC)CCN(C(=O)C1CCC1)CC3,23.4
13,CC(C)NC(=O)N1CCC2(CC(=O)N(c3ccccc3)C2)C1 (configuration not stated),28.4
14,c1cnc(N2C[C@H]3CCN(Cc4ccncc4)C[C@H]3C2)nc1,58.4
15,CC(=O)NCc1cncc(C2CCCN2C2CCOCC2)n1 (configuration not stated),-4.15
16,CCC(C)(C)NC(=O)Cn1nc(C)nc1-c1ccccc1,-31.5
17,O=C1CC(c2ccc(C(F)(F)F)cc2)c2snc(C(=O)O)c2N1 (configuration not stated),42.4
18,NC(=O)Cn1cc(NC(=O)N2CCC(c3ccccc3)CC2)cn1,31.65
19,CC(C)CN1C(=O)CO[C@@H]2CN(C(=O)N3CCOCC3)C[C@H]21,29
20,CCOc1ccc(NC(=O)NCC(C)(O)c2cccs2)cc1 (configuration not stated),40.6
21,Cn1c(CO)nnc1SCc1c(F)cccc1Br,15.5
22,Cn1nc(C2CCNCC2)c2c(C(=O)NC3CC3)cc(C3CC3)nc21,59.8
23,Cc1ccc(CNC(=O)NCc2cccnc2N(C)C)s1,15.5
24,CCc1nc(C2CCCN2C(=O)c2cnc3n[nH]c(C)c3c2)no1 (configuration not stated),27
25,CCn1nnc2c1C(COCCN(C)C)CN(Cc1ccco1)C2 (configuration not stated),62.3
26,O=C1[C@H]2CN(C(=O)[C@H]3CCCO3)C[C@H]2CN1CCN1CCCC1,1.34

row,Compound,INHIBITION [%]
1,Cc1cccc2nc(CN3CCCC3Cn3cccn3)cn12 (configuration not stated),19.4
2,CN(Cc1cn2c(n1)CN(c1ncc(F)cn1)CC2)Cc1ccco1,22.7
3,CCc1ccc(CN(CCCn2ccnc2)Cc2ccc(C)s2)o1,52.3
4,COc1ccc(C(=O)N2CC(=O)N(C3CCC3)CC(O)C2)c(OC)c1 (configuration not stated),13.9
5,Cc1ccccc1C(=O)NC(C)c1cnn(C)c1 (configuration not stated),40.8
6,O=C(c1cccnc1)N1CCCC(c2ccnc3nccn23)C1 (configuration not stated),9.3875
7,COc1ccc(CCN2CCN(C(=O)c3scnc3C)CC2)cc1,25.3
8,Cc1nn(C)c2ncc(NC(=O)N3CCNC(=O)C3)cc12,-38
9,CN(CCc1ccccn1)Cc1nccn1Cc1ccccc1,81.2
10,CC(C)C(c1cccnc1)N(C)C(=O)Cc1c(F)cccc1F (configuration not stated),41.8
11,CC(C)CN1C(=O)CO[C@@H]2CN(C(=O)C3CCOCC3)C[C@H]21,11.3
12,CCc1nc(CN2CCCC(N(C)Cc3cnc(C)cn3)C2)no1 (configuration not stated),24.3
13,CCOC(=O)N1CC(=O)N(CCc2ccccc2)CC(O)C1 (configuration not stated),28.3
14,CC(C(=O)Nc1ccc2ccccc2c1)N1CCC(n2ccnc2)CC1 (configuration not stated),48.8
15,Cc1ccc(-c2nc(CN3CCCC(C(=O)N(C)C)C3)cs2)o1 (configuration not stated),35.9
16,Cc1nc(N)cc(C2CCN2CCOc2ccccc2)n1 (configuration not stated),-0.232
17,CNCC[C@H]1CC(C)(C)Oc2ccc(OCC3CC3)cc21,42.6
18,Cc1nc(N2CCCC2)nc2c1CCN(C(=O)NC1CCCC1)CC2,-6.23
19,COc1ccccc1C(=O)NC(CC(=O)O)c1cccs1 (configuration not stated),-9.14
20,O=C(CCCn1cncn1)NC1(c2ccccc2)CCC1,-21.5
21,O=C(c1cccn1Cc1cccs1)N1CCN2CCCCC2C1 (configuration not stated),33.3
22,CS(=O)(=O)N1C[C@@H]2COC[C@]2(CN2CCOCC2)C1,65.9
23,CC(C)(C)C(Cn1cccn1)NC(=O)c1ccco1 (configuration not stated),35.2
24,O=C(c1cc(C2CC2)on1)N1C[C@@H]2COC[C@]2(COc2cccnc2)C1,72
